Measured values as given in PubChem BioAssay AID2685 (National Center for Advancing Translational Sciences (NCATS), 2010).
Screen size: about 320,000 compounds; about 2,100 (0.66%) were called active. About 53% were inconclusive and are not listed. Calls come from the whole dose curve; as a rule, active = well fitted inhibition curve with a large enough effect in the signal ratio, with a control signal flat (not every such curve was filed as active); inconclusive = small, poorly fitted or top-dose-only effect, or effect the other way, or a change in a side signal; inactive = flat fitted curve, though single readings scatter; the % refers to the signal ratio. Many of the other results were omitted from the sample, so actives are more common in it than they were.

Experiment: qHTS Assay for Lipid Storage Modulators in Drosophila S3 Cells;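 for cell number change: cells counted by Cell Tracker Red CMTPX staining in the red channel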; for lipid storage change, negative = inhibition: % is set by controls: 0 for no effect and ±100 for the full control effect
Conditions: BODIPY lipid droplet fluorescence, 18-24 h, cells fed with added oleic acid; cell number change: measured here: cell count max response; series mostly up to 46.1 µM; lipid storage change, negative = inhibition: at the top concentration
Method in brief: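 Laser-scanning cytometry quantifies lipid droplet accumulation (500–530 nm total intensity; droplet/cell object ratio) in oleic acid-fed (400 uM added) Drosophila S3 cells treated with a concentration series. 20 uM Triacsin C defined 100% inhibition.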
Potency is the fitted concentration of half-maximal effect.

SMILES	outcome	cell number change [%]	lipid storage change, negative = inhibition	Potency
Nc1nc(N2CCN(C(=O)c3ccco3)CC2)nc2ccccc12	inactive	7.42	–	–
O=CC1=C(N2CCOCC2)/C(=C\c2ccccc2)CC1	–	1.5	6.77% (inactive)	–
Cc1cccc(NC(=O)c2sc(Cl)nc2C)c1C	–	27.7	17.3% (inactive)	–
Cc1noc(C)c1C(=O)OCC(=O)Nc1cccc(S(=O)(=O)N(C)C)c1	–	-1.55	3.18% (inactive)	–
O=C(N/N=C/c1cccc([N+](=O)[O-])c1)c1ccc2c(c1)OCCO2	–	23.7	-0.131% (inactive)	–
N#Cc1ccc(COc2cccc3cccnc23)cc1	inactive	-22.2	–	–
CCOc1c(CNc2nnnn2C)cccc1OC	–	15.4	5.04% (inactive)	–
CN(CC(=O)Nc1ccc(Cl)cc1)C(=O)c1cc(-c2cccs2)nn1-c1ccccc1	–	15.7	16.7% (inactive)	–
O=C(c1ccccn1)N1CCN(c2ccc(C(F)(F)F)cn2)CC1	–	-1.5	1.09% (inactive)	–
CC1=NN(C(N)=S)C(=O)C1N=Nc1ccccc1Cl (stereo not drawn)	–	-28.8	–	6.51 µM (active)
Cc1ccccc1OCCC(=O)Nc1ccccc1C(=O)N1CCCCC1	–	-4.28	–	5.8 µM (active)
Cc1ccc(CN2CCN(Cc3cnc(N4CCOCC4)s3)CC2CCO)cc1 (stereo not drawn)	–	-2.17	-24.1% (inactive)	–
Cc1cnc(C(=O)OCc2c(C)cc(C(C)(C)C)cc2C)cn1	–	3.78	-22.9% (inactive)	–
C/C(=N\NC(=O)CCc1ccc(S(=O)(=O)N2CCOCC2)cc1)c1ccccc1Cl	–	15.6	-11% (inactive)	–
O=C(NCn1cnccc1=O)c1ccccc1	–	1.39	–	20.6 µM (active)
Cc1cc(OCC(=O)NCCCn2ccnc2)c2c(C)c(C)c(=O)oc2c1	–	–	–	13 µM (active)
CCC1=NN2C(=N)/C(=C/c3ccc(OS(=O)(=O)c4ccccc4)c(OC)c3)C(=O)N=C2S1	–	4.58	–	1.84 µM (active)
N/C(Cc1ccc([N+](=O)[O-])cc1)=N\OC(=O)c1ccc(Br)o1	–	10.2	6.27% (inactive)	–
CC(C)CNC(=O)NC(=O)COC(=O)C1CSC2(c3ccc(F)cc3)CCC(=O)N12 (stereo not drawn)	–	5.71	-8.94% (inactive)	–
Cc1ccc(C)c(-n2c(SCC(=O)O)nc3sc4c(c3c2=O)CCCC4)c1	–	13	–	0.116 µM (active)
O=C(O)c1ccc(-c2nnc(-c3ccccc3)o2)cc1	–	25.5	9.84% (inactive)	–
N=c1c(C(=O)NCCc2ccccc2)cc2c(=O)n3ccccc3nc2n1Cc1ccco1	–	-1.35	–	0.82 µM (active)
Cc1ccc(C(C)C)c(OCC(=O)Nc2ccc3c(c2)nc(CCN2CCCCC2)n3C)c1	inactive	–	–	–

SMILES	outcome	cell number change [%]	lipid storage change, negative = inhibition	Potency
CCOc1ccc(-c2nnn(CC(=O)NCc3cccs3)n2)cc1	–	-5.47	7.4% (inactive)	–
Cc1cc([N+](=O)[O-])nn1CCC(=O)Nc1nccs1	–	0.24	15% (inactive)	–
CCCC(C)n1[nH]c(=O)cc1N (stereo not drawn)	–	0.134	2.48% (inactive)	–
Cc1ccsc1C(=O)NCCc1nnc2ccccn12	–	18.3	-1.6% (inactive)	–
O=C(NCc1cccs1)NC1CCCCC1	–	3.84	-1.33% (inactive)	–
COC(=O)C(C)N(c1ccc(C)cc1)S(=O)(=O)c1c(C)[nH]c(=O)[nH]c1=O (stereo not drawn)	–	6.83	–	25.9 µM (active)
COc1ccc(NC(C)=[N+](C)CCNS(=O)(=O)c2ccc(Cl)cc2)cc1	inactive	–	–	–
COc1ccc(Cl)cc1NC(=O)CN(C)C1CCCCC1	–	-8.15	10.9% (inactive)	–
CCOC(=O)/C(=N\Nc1ccc(C(C)=O)cc1)c1csc(Nc2ccccc2)n1	–	17.1	–	16.4 µM (active)
COCCOC(=O)c1c(C)oc2ccc(OC(=O)c3ccc4c(c3)OCO4)cc12	inactive	–	–	–
CC(NC(=O)COC(=O)CNC(=O)c1ccc(-c2ccccc2)cc1)c1ccccc1 (stereo not drawn)	–	0.973	1.51% (inactive)	–
O=[N+]([O-])c1ccccc1S(=O)(=O)N1CCCCC1	–	–	–	3.66 µM (active)
CC(OC(=O)CNC(=O)c1ccc(Cl)cc1)C(=O)NC1CCCCC1C (stereo not drawn)	–	3.37	-18.8% [at 0.0737 µM] (inactive)	–
CCCN1Cc2cccc(C(=O)NCCCOC(C)C)c2C1=O	inactive	2.03	–	–
CCN1CCN(S(=O)(=O)c2ccc(Cl)c(C(=O)N(C)Cc3ccco3)c2)CC1	–	2.03	14.4% (inactive)	–
O=C(Nc1ccc(-n2cc(Cl)cn2)cc1)c1ccncc1	–	13	-2.29% (inactive)	–
COc1ccccc1/C=C/C(C)=O	–	3.8	0.161% (inactive)	–
Cc1ccc(N2CCN(S(=O)(=O)c3cccs3)CC2C)cc1 (stereo not drawn)	–	-24.3	–	3.66 µM (active)
COc1ccc(/C=N/NC(=O)Cn2nc([N+](=O)[O-])cc2C)c(OC)c1OC	–	15.6	-1.52% (inactive)	–
COC(=O)c1cccc(C23CC4(C2)[C@H](CN(Cc2cccnc2)[C@@H]4c2ccccc2)C3c2ccc(Cl)nc2)c1 (stereo partly drawn)	inactive	17.9	–	–
N#C/C(=C\c1ccc([N+](=O)[O-])o1)c1nc2ccccc2[nH]1	–	-21.1	–	4.11 µM (active)
COc1ccc(CC(=O)Nc2cccc(S(=O)(=O)N3CCCCC3)c2)cc1	–	-18.3	11.3% (inactive)	–
CCOC(=O)c1csc(NC(=O)c2cccs2)n1	–	-11.6	–	20.6 µM (active)

SMILES	outcome	cell number change [%]	lipid storage change, negative = inhibition	Potency
N#Cc1nc(Cc2ccccc2)oc1NCc1ccccc1	–	-21	-3.57% (inactive)	–
CSC1=NC(NCCCO)c2c(sc3c2CC(C)(C)OC3)N1 (stereo not drawn)	–	-5.44	21.6% (inactive)	–
CSc1cccc(NC(=O)CCCn2c(=O)c3cccn3c3cccnc32)c1	–	-18.8	–	18.4 µM (active)
Cc1[nH]nc(SCC(=O)N2CCCC2)c1[N+](=O)[O-]	–	-4.82	-2.11% (inactive)	–
CCOc1ccc(CC(C(N)=O)C(N)=O)cc1CN(C)C	–	-1.24	8.24% (inactive)	–
COc1cccc(NC(=O)COC(=O)CCS(=O)(=O)c2ccc(C)cc2)c1	–	–	9.39% (inactive)	–
CC(C)(C)c1cc(C(=O)CCN2CCOCC2)cc(C(C)(C)C)c1O	–	-17.7	–	29.1 µM (active)
O=C(Nc1ccccc1C(=O)NC1CC1)c1ccccc1	–	10.8	3.91% (inactive)	–
O=C(COC(=O)c1cccs1)Nc1ccccc1C(F)(F)F	–	-6.32	-1.51% (inactive)	–
CC1=CN2C(=N)/C(=C/c3ccc([N+](=O)[O-])o3)C(=O)N=C2S1	–	-16.4	–	14.6 µM (active)
CC1=[N+]([O-])C(C)(C)CC(C)(C)c2ccccc21	–	-21.9	–	25.9 µM (active)
CCCc1cc(=O)oc2cc(C)cc(OCC(=O)NCCCn3ccnc3)c12	–	0.597	-24.1% (inactive)	–
COc1ccc(S(=O)(=O)N2CCC(C(=O)NCC3CCCO3)CC2)cc1 (stereo not drawn)	inactive	–	–	–
Cc1cccc(NC(=O)CSc2nc3[nH]ncc3c(=O)[nH]2)c1C	–	6.95	18% (inactive)	–
O=C(CCCN1C(=O)/C(=C/c2ccccc2Cl)SC1=S)NCCCN1CCOCC1	inactive	16.8	–	–
Cn1cncc1C#Cc1ccc2cc(C3(O)CCCCC3)oc(=O)c2c1	–	-13.7	11.5% (inactive)	–
Cc1nc2cc(NC(=O)Nc3cccc4ccccc34)ccc2n1C	–	19.9	-7.94% (inactive)	–
Cc1nc2c(C(=O)NCc3cccs3)cnn2c(C)c1Cc1ccccc1	–	-10.7	7.94% (inactive)	–
Cc1ccc2nc(/C(C#N)=C/c3cn[nH]c3-c3ccc(F)cc3)[nH]c2c1	inactive	-24.5	–	–
O=C(Nc1cccc(-n2cnnn2)c1)c1cccs1	inactive	-3.63	–	–
COc1cc(NC(=O)c2ccc(Br)cc2)c(OC)cc1NC(=O)c1ccccc1	–	-19.9	–	18.4 µM (active)
COC(=O)CNC(=O)C1CCN(S(=O)(=O)c2cnc[nH]2)CC1	–	-7.96	–	0.326 µM (active)
O=C(NCCNC(=O)c1ccccc1Br)c1ccccc1Br	–	13.7	5.24% (inactive)	–

SMILES	outcome	cell number change [%]	lipid storage change, negative = inhibition	Potency
O=C(CCCCCNC(=O)N1CCn2c1nc1ccccc12)N[C@@H](C(=O)O)c1ccccc1	–	-11.9	7.77% (inactive)	–
COc1ccccc1-n1c(-c2ccc(F)cc2)coc1=O	–	9.35	8.23% (inactive)	–
COc1ccccc1NS(=O)(=O)c1ccc2oc(SC(C)C(=O)N3CCNC3=O)nc2c1 (stereo not drawn)	–	-7.72	3.7% (inactive)	–
CC(C)(C)c1ccc(S(=O)(=O)/N=C2\C=C(NS(=O)(=O)c3ccccc3)C(=O)c3ccccc32)cc1	inactive	-1.8	–	–
CCc1nnc(NC(=O)CSc2nnc(C)n2CC2CCCO2)s1 (stereo not drawn)	–	6.32	22.4% (inactive)	–
O=C(Nc1ccccc1C(=O)NCCCN1CCOCC1)c1ccc(F)cc1F	inactive	3.6	–	–
Cc1cc(C)cc(OCC(=O)OCC(=O)NCc2ccco2)c1	–	10.8	–	23.1 µM (active)
CCOc1cc(C(=S)N2CCN(C)CC2)ccc1OCC(=O)N1CCOCC1	–	-0.877	12.5% (inactive)	–
CCOc1ccc(N(CC(=O)NC(C(C)C)C(C)C)S(=O)(=O)c2ccc(OC)c(OC)c2)cc1	–	14	-10.3% (inactive)	–
COc1cc(OC)cc(-c2c(-c3cccs3)c3cc(-c4ccc(N(C)C)nc4)ccc3n2C)c1	inactive	14.6	–	–
Cc1ccc(O)c(NC(=O)CN(C)S(=O)(=O)c2ccc(Cl)cc2)c1	inactive	2.51	–	–
COc1ccccc1-n1c(SCC(=O)N2CCCCC2)nc(O)c(Cc2ccccc2)c1=O	inactive	-4.53	–	–
O=c1c2cc3c(nc2[nH]c(=S)n1-c1ccccc1)CCCC3	–	8.9	-3.75% (inactive)	–
Cc1ccc(NC(=O)Cn2c(=O)n(CCC(=O)NC3CCN(Cc4ccccc4)CC3)c(=O)c3ccccc32)cc1	–	3.62	0.946% (inactive)	–
Cc1ccc(-n2ncc3c(=O)n(-c4ccc(C)c(C)c4)c(C)nc32)cc1	–	-21	20.1% (inactive)	–
O=C1c2ccccc2C(=O)N1Cc1ccccn1	–	-28	-22.3% (inactive)	–
COC(=O)c1ccc2c(=O)n(-c3ccccc3)c(=S)[nH]c2c1	inactive	5.89	–	–
Cc1cc(N2CCOCC2)nc2cc(O)ccc12	–	-2.46	4.23% (inactive)	–
CC1=C(C(=O)OCc2ccccc2)C(c2cccc([N+](=O)[O-])c2)NC(=O)N1 (stereo not drawn)	–	10.6	5.58% (inactive)	–
CCC(=O)c1ccc(NC(C)=O)cc1O	–	-16.5	-9.98% (inactive)	–
CCOC(=O)Cc1csc(NS(=O)(=O)c2ccc(C(F)(F)F)cc2)n1	inactive	3.37	–	–
